Test results taken from PubChem BioAssay (NCI).
Values joined by “and” are separate entries in the source; they are usually repeats but may differ in a detail not shown here. Equal entries are not always repeated. This is part of a sample that, as a whole, favours compounds with a hit. Of some 83,000 tested, about 20% had one in any assay.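 96-well plates, one dose, 48 hours. Percent growth reported; active if below 10.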 Values without a mark were called inactive. Active and inactive are the calls of the source.

Test system: PC-3 prostate
Experiment: NCI-60 one-dose screen, 48 h (100 = growth as untreated, 0 = no growth, -100 = all killed)
Conditions: 10 µM unless noted

SMILES | growth
CC[C@@]1(O)C[C@H](OC2CC(N(C)C)C(O)C(C)O2)c2c(O)c3c(c(O)c2[C@H]1OC1CC(N(C)C)C(O)C(C)O1)C(=O)c1cccc(O)c1C3=O (stereo partly specified) | -61.8% (active)
COC1CC(CC2CCC(C)C(C(C)C(=O)O)O2)OC2(OC(C)(C3CCC(C)(C4OC(C5OC(O)(CO)C(C)CC5C)CC4C)O3)CC2C)C1C (stereo unspecified) | 5.39% (active)
CCC(=O)OC1CCn2c1nc1c2C(=O)C(C)=C(N2CC2)C1=O (stereo unspecified) | 8.58% (active)
CO[C@H](/C(C)=C/C=C/C(C)=C/c1coc(C)n1)[C@H](C)[C@H]1C[C@@H](O)[C@@]2(C)O[C@H]2/C=C/[C@@H](C)[C@@H]2C[C@@H](CC(=O)O2)C[C@H]2O[C@@H]2C(=O)O1 | -14.4% (active)
CC1=C(CO)C2=C(C)C3(CC3)[C@@](C)(O)C(=O)C2=C1 | -18.8% (active)
COC1=C(C)C(=O)C2=C(C1=O)C(CO)N1C(C#N)C3CC4C(C1C2N1CCOC41)N3C (stereo unspecified) | -40.2% (active)
CC[n+]1c(-c2ccccc2)c2cc(N)ccc2c2ccc(N)cc21 | 20.9%
CN1CCN(c2ccc([N+](=O)[O-])c3no[n+]([O-])c23)CC1 | -65.9% (active)
COc1cccc2c1cc([N+](=O)[O-])c1c(C(=O)O)cc3c(c12)OCO3 | 77.3% and 73.7%
CCOC(=O)C(NC(=O)C(Cc1ccc(N(CCCl)CCCl)cc1)NC(C)=O)C(C)C (stereo unspecified) | 67.4%
C[C@]12CC[C@H](O)CC1=CC[C@@H]1[C@@H]2CC[C@]2(C)C(=O)CC[C@@H]12 | 79.2%
NCCc1ccc(OCc2ccccc2)c(OCc2ccccc2)c1 | 74.1%
Oc1cccc2cccnc12 | 86.9% and 97.3% and 92.3%
COc1ccccc1/C=C(/C)[N+](=O)[O-] | 90.3% and 84.7%
COc1ccc(OC)c(/C=C/[N+](=O)[O-])c1 | -29.4% (active)
CC[C@](O)(C(=O)O)c1cc2n(c(=O)c1CO)Cc1cc3ccccc3nc1-2 | -8.14% (active)
Cc1c(N)nc([C@H](CC(N)=O)NC[C@H](N)C(N)=O)nc1C(=O)N[C@H](C(=O)N[C@H](C)[C@@H](O)[C@H](C)C(=O)N[C@H](C(=O)NCCc1nc(-c2nc(C(=O)NCCC[S+](C)C)cs2)cs1)[C@@H](C)O)C(OC1OC(CO)C(O)C(O)C1OC1OC(CO)C(O)C(OC(N)=O)C1O)c1cnc[nH]1 (stereo partly specified) | 60.5% [2.5 µM]
CC[C@@]1(O)C(=O)OCc2c1cc1n(c2=O)Cc2cc3ccccc3nc2-1 | -22.3% (active)
Oc1cc[c]([Hg][Cl])cc1 | 99.7%
CCC1(O)CC(OC2CC(N(C)C)C(OC3CC4OC5CC(=O)C(C)OC5OC4C(C)O3)C(C)O2)c2c(cc3c(c2O)C(=O)c2c(O)ccc(O)c2C3=O)C1C(=O)OC (stereo unspecified) | -63.5% (active)
O=C1c2ccccc2C(=O)C(Cl)C1Cl (stereo unspecified) | 71.8%
Cc1ccc(C(=O)OC(C(=O)O)C(OC(=O)c2ccc(C)cc2)C(=O)O)cc1 (stereo unspecified) (tested in a mixture with another compound) | 29.4%
CCCCCCCCCCCC1CCCC(C)N1 (stereo unspecified) | 44.4%
CC(=O)O[C@H]1C[C@@H]2OC3C=C(C)CCC3(C)[C@@]1(C)[C@@]21CO1 (stereo partly specified) | -2.24% (active) and -4.21% (active)
CC[C@@]1(O)C[C@H](OC2CC(N(C)C)C(OC3CC(O)C(OC4CCC(=O)C(C)O4)C(C)O3)C(C)O2)c2c(cc3c(c2O)C(=O)c2c(O)ccc(O)c2C3=O)[C@H]1C(=O)OC (stereo partly specified) | -24.5% (active)
C[C@H]1CCC/C=C/[C@@H]2C[C@H](O)C[C@H]2[C@H](O)/C=C/C(=O)O1 | -14.6% (active)
